Measured values published in PubChem BioAssay (NCATS).
Inconclusive results are not listed. Entries that show only a call come without a potency. Calls of active or inactive are those of the source. The call rests on the fitted dose curve; in most records, active means well fitted inhibition curve with a large enough effect; inconclusive means small, poorly fitted or top-dose-only effect; inactive means no such curve, though single readings can be large or run the other way.

What follows are compounds tested against N-terminal Xaa-Pro-Lys N-methyltransferase 1 (Homo sapiens) (UniProt Q9BV86) (assay: qHTS Assay for Inhibitors of N-terminal methyltransferase 1 (NTMT1): LOPAC validation of the NTMT1 SAHH-coupled ThioGlo3 Assay (AID 1347143;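 further: SAH from peptide methylation measured as thiol fluorescence via SAHH coupling and ThioGlo3; nearly all actives have a fitted effect of over 70% in size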)). Conditions: recombinant NTMT1, SAHH-coupled ThioGlo3 fluorescence; series mostly up to 114 µM.
Chain of N-terminal Xaa-Pro-Lys N-methyltransferase 1 (Homo sapiens) (Q9BV86 whole entry, looked up): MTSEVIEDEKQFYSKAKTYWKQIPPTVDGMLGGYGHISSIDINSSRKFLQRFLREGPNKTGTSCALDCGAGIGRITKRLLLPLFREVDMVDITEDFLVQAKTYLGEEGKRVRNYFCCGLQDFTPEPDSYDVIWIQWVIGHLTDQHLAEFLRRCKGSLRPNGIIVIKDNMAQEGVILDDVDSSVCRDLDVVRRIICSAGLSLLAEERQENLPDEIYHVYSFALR
Summary of the method: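 NTMT1 125nM + cpds (various conc.), 1 min RT; add SAM 100uM/SAHH 10uM/ThioGlo3 15uM (addition mix). SAHH-coupled thiol detection, Ex340/Em450, t0 and 30 min RT; signal normalized to background. LOPAC 1280-cpd pilot.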
Potency means the concentration at half of the fitted maximal effect.

SMILES | Potency
CNC[C@H](O)c1ccc(O)c(O)c1 | inactive
C[C@@H](c1ncncc1F)[C@](O)(Cn1cncn1)c1ccc(F)cc1F | inactive
COc1ccccc1N1CCN(CCN(C(=O)C2CCCCC2)c2ccccn2)CC1 | inactive
Nc1nc(N)c(N=O)c(OCC2CCCCC2)n1 | inactive
C[C@@H](N)C1CCC(C(=O)Nc2ccncc2)CC1 (some centres not stated) | inactive
Cc1cccc(-c2[nH]ncc2-c2ccc3ncccc3n2)n1 | inactive
O=C1NC(=O)C(c2ccccc2[N+](=O)[O-])=C1Nc1ccc(O)c(Cl)c1 | 28.2 µM (active)
O=C(O)c1cccnc1Nc1cccc(C(F)(F)F)c1 | inactive
Cc1c(OCC(F)(F)F)ccnc1CS(=O)c1nc2ccccc2[nH]1 (configuration not stated) | 50.1 µM (active)
CCOC(=O)C1=C(O)C(=O)N(Cc2ccccc2)C1 | inactive
Oc1ccc2ccccc2c1SSc1c(O)ccc2ccccc12 | 35.5 µM (active)
O=C(c1ccccc1)c1ccc2n1CCC2C(=O)O (configuration not stated) | inactive
O=c1ccc2ccc(O)c(O)c2o1 | 39.8 µM (active)
CC(=O)NC[C@H]1CN(c2ccc(N3CCOCC3)c(F)c2)C(=O)O1 | inactive
C[C@H](Cc1ccc(O)c(O)c1)[C@@H](C)Cc1ccc(O)c(O)c1 | 10 µM (active)
NNc1nncc2ccccc12 | 79.4 µM (active)
CC1(C)NC(=O)N(c2ccc([N+](=O)[O-])c(C(F)(F)F)c2)C1=O | inactive
NC(=NCc1ccccc1)NC(=O)c1nc(Cl)c(N)nc1N | 56.2 µM (active)
Cc1cc(O)c2c(c1)C(=O)c1cc(O)cc(O)c1C2=O | 17.8 µM (active)
CC(=O)N1CCN(c2ccc(OC[C@H]3CO[C@](Cn4ccnc4)(c4ccc(Cl)cc4Cl)O3)cc2)CC1 | 50.1 µM (active)
COc1cc2c(cc1OC)C1CC(=O)C(CC(C)C)CN1CC2 (configuration not stated) | inactive
CC(C)c1ccc2c(c1)c(SC(C)(C)C)c(CC(C)(C)C(=O)O)n2Cc1ccc(Cl)cc1 | inactive
NCCCCNCCCN | inactive
Clc1ccc2c(N3CCN(CCCN4CCN(c5ccnc6cc(Cl)ccc56)CC4)CC3)ccnc2c1 | 50.1 µM (active)

What follows are compounds tested against Furin (Homo sapiens) (UniProt P09958) (assay: Furin counterscreen qHTS for Zika virus inhibitors (AID 1347149; further: nearly all actives have a fitted effect of over 70% in size)). Conditions: furin enzymatic counterscreen, fluorogenic substrate; series mostly up to 57.5 µM.
Chain of Furin (Homo sapiens) (P09958 whole entry, looked up): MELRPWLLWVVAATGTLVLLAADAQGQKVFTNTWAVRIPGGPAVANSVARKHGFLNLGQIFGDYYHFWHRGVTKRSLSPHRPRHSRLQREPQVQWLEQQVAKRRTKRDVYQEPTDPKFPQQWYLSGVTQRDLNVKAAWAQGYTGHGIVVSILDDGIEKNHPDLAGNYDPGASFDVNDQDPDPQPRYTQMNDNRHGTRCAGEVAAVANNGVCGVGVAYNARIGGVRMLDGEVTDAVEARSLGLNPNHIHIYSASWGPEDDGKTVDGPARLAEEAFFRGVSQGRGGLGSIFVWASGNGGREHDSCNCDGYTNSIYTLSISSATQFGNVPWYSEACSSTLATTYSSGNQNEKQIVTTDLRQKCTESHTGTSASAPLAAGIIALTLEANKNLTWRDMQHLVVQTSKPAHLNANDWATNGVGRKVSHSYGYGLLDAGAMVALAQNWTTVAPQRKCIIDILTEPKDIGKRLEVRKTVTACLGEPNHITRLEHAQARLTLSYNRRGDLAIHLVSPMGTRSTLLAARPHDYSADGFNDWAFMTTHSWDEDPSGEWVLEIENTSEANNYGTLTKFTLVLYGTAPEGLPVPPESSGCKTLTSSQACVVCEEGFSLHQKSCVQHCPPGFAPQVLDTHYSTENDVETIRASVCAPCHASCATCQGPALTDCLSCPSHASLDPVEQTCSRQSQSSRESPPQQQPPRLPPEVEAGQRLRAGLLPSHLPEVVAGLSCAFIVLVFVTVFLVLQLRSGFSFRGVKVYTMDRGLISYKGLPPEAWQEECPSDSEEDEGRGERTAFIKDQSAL
Summary of the method: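 Counterscreen measures cleavage of 2 microM BOC-RVRR-AMC, below its ~15 microM Km, by 5 nM full-length human furin at pH 7.0 after a 15-min compound preincubation. Inhibition derives from the 15-min fluorescence increase at 37C.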

SMILES | Potency
N[C@@H](Cc1cc(I)c(Oc2cc(I)c(O)c(I)c2)c(I)c1)C(=O)O | inactive
O=C(O)c1cn(-c2ccc(F)cc2)c2cc(N3CCNCC3)c(F)cc2c1=O | 24.1 µM (active)
COc1c2occc2cc2ccc(=O)oc12 | inactive
Cc1nc(-c2ccc(OCC(C)C)c(C#N)c2)sc1C(=O)O | 24.1 µM (active)
O=c1c(O)c(-c2ccc(O)cc2O)oc2cc(O)cc(O)c12 | inactive
S=c1nc[nH]c2nc[nH]c12 | inactive
COc1cc2c(cc1OC)C1CC(=O)C(CC(C)C)CN1CC2 (configuration not stated) | 27.1 µM (active)

Each compound was assayed on Zika virus NS2B-NS3 protease (unlinked) (assay: Optimization of GU AMC qHTS for Zika virus inhibitors: Unlinked NS2B-NS3 protease assay (AID 1347151; further: nearly all actives have a fitted effect of over 80% in size)). Conditions: recombinant ZIKV NS2B-NS3 protease, fluorogenic AMC substrate; series mostly up to 52.5 µM.
Summary of the method: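 Fluorescence read-out (340 nm ex / 450 nm em) of AMC peptide cleavage, taken immediately and after 15 min at room temperature (~20% conversion). Enzyme was the unlinked NS2B–NS3 complex at 25 nM in Tris pH 8.0 buffer.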

SMILES | Potency
CNC[C@H](O)c1ccc(O)c(O)c1 | inactive
C[C@@H](c1ncncc1F)[C@](O)(Cn1cncn1)c1ccc(F)cc1F | inactive
COc1ccccc1N1CCN(CCN(C(=O)C2CCCCC2)c2ccccn2)CC1 | inactive
Nc1nc(N)c(N=O)c(OCC2CCCCC2)n1 | inactive
C[C@@H](N)C1CCC(C(=O)Nc2ccncc2)CC1 (some centres not stated) | inactive
Cc1cccc(C#Cc2ccccc2)n1 | inactive
Cc1cccc(-c2[nH]ncc2-c2ccc3ncccc3n2)n1 | inactive
O=C1NC(=O)C(c2ccccc2[N+](=O)[O-])=C1Nc1ccc(O)c(Cl)c1 | inactive
O=C(O)c1cccnc1Nc1cccc(C(F)(F)F)c1 | inactive
CCOC(=O)C1=C(O)C(=O)N(Cc2ccccc2)C1 | inactive
Oc1ccc2ccccc2c1SSc1c(O)ccc2ccccc12 | 10.6 µM (active)
O=C(c1ccccc1)c1ccc2n1CCC2C(=O)O (configuration not stated) | inactive
O=c1ccc2ccc(O)c(O)c2o1 | inactive
Cc1cc(Cl)ccc1OCCCC(=O)NO | inactive
CC(=O)NC[C@H]1CN(c2ccc(N3CCOCC3)c(F)c2)C(=O)O1 | inactive
C[C@H](Cc1ccc(O)c(O)c1)[C@@H](C)Cc1ccc(O)c(O)c1 | 9.47 µM (active)

SMILES | Potency
NNc1nncc2ccccc12 | inactive
CCOC(=O)C(C)Oc1cccc2c(=O)n(CC(=O)Nc3ccc4c(c3)OCCO4)ccc12 (configuration not stated) | 21.2 µM (active)
CC1(C)NC(=O)N(c2ccc([N+](=O)[O-])c(C(F)(F)F)c2)C1=O | inactive
O=c1c(O)c(-c2ccc(O)cc2O)oc2cc(O)cc(O)c12 | 11.9 µM (active)
NC(=NCc1ccccc1)NC(=O)c1nc(Cl)c(N)nc1N | 26.7 µM (active)
Cc1cc(O)c2c(c1)C(=O)c1cc(O)cc(O)c1C2=O | 15 µM (active)
CC(=O)N1CCN(c2ccc(OC[C@H]3CO[C@](Cn4ccnc4)(c4ccc(Cl)cc4Cl)O3)cc2)CC1 | inactive
S=c1nc[nH]c2nc[nH]c12 | inactive
CC(C)c1ccc2c(c1)c(SC(C)(C)C)c(CC(C)(C)C(=O)O)n2Cc1ccc(Cl)cc1 | 1.34 µM (active)
O=C1c2ccccc2-c2n[nH]c3cccc1c23 | 11.9 µM (active)
CN(C)CCCC1(c2ccc(F)cc2)OCc2cc(C#N)ccc21 (configuration not stated) | inactive
O=c1cc(N2CCOCC2)oc2c(-c3ccccc3)cccc12 | 26.7 µM (active)
COc1ccc2cc([C@H](C)C(=O)O)ccc2c1 | 23.8 µM (active)
NCCCCNCCCN | inactive
Clc1ccc2c(N3CCN(CCCN4CCN(c5ccnc6cc(Cl)ccc56)CC4)CC3)ccnc2c1 | inactive
